In the library only some 6.8% were active in any assay of this set; here they are far more common.
SW480 rereplic – DNA re-replication induction in SW480 cells | Potency, µM (top dose mostly 46.1 µM), without a hit: at the highest dose re-replication activation, usual class: activators | AID 624297 | SW480 DNA re-replication, Hoechst DNA content imaging, 48 h | 1.8% of 340,000 active; also: % of control where 0% means no effect; nearly all actives have a fitted effect of over 55% in size
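Treated cells incubate 48 hr (37 C, 5% CO2), are stained 40 min with Hoechst, and nuclear fluorescence is enumerated; a rise in nuclei with high DNA signal marks re-replication.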
PINK1 modulator – changes PINK1 expression; PINK1 immunofluorescence, high-content cytometry, 24 h; Potency, µM (top dose mostly 76.6 µM), for the others: top-dose activation (PINK1 increase), most hits filed as activators; 0.2% of 410,000 active; active = well fitted activation curve with a large enough effect; inconclusive = small, poorly fitted or top-dose-only effect; cell line not stated here; also: % of control where 0% means no effect; nearly all actives have a fitted effect of over 65% in size
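PINK1 protein level read as immunofluorescence by microplate cytometer in a fixed, stained stable cell line after 24 h exposure to five compound concentrations, with CCCP as control.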
KB-V1 cytotox – KB-V1 MDR subline cytotoxicity | KB-V1 MDR cells viability, CellTiter-Glo, 72 h | Potency, µM (doses to about 46.1 µM), most hits filed as cytotoxic | 3.4% of 400,000 active; also: % is scaled to controls: 0 for no effect and ±100 for the full control effect; nearly all actives have a fitted effect of over 60% in size
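Following 72 h at 37 degrees C with compound, KB-V1 cell viability was read by CellTiter-Glo luminescence, medium being phenol-red-free DMEM plus 10% FBS; concentration-response parameters came from normalized, curve-fitted qHTS data.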
KB-3-1 tox – kills parental KB-3-1 adenocarcinoma cells; KB-3-1 viability, CellTiter-Glo ATP luminescence, 72 h; Potency, µM (titrated, usually from 46.1 µM), hits mostly cytotoxic; 1.4% of 400,000 active; AID 1347075; also: % is scaled to controls: 0 for no effect and ±100 for the full control effect; nearly all actives have a fitted effect of over 60% in size
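72 h, 37 °C compound treatment of KB-3-1 parental cells; CellTiter-Glo added, 10 min, luminescence read. Data corrected against DMSO-only plates and normalized before curve fitting.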
PTAP TSG101 blk – blocks PTAP/TSG101 interaction to inhibit HIV-1 budding | 340,000 tested, under 10 active | AID 493005 | Potency, µM (highest dose often 115 µM), without a hit: at the highest dose activity change, negative = inhibition, actives largely listed as inhibitors | Fluorescence polarization, FITC-PTAP peptide / Tsg101 binding; active = well fitted inhibition curve with a large enough effect in the main read-out, with a control signal flat, not every such curve was filed as active; inconclusive = small, poorly fitted or top-dose-only effect, or effect the other way, or a change in a side signal; inactive = no such curve, though single readings can be large or run the other way; also: % of control where 0% means no effect
Target sequence (Q99816 whole entry, looked up): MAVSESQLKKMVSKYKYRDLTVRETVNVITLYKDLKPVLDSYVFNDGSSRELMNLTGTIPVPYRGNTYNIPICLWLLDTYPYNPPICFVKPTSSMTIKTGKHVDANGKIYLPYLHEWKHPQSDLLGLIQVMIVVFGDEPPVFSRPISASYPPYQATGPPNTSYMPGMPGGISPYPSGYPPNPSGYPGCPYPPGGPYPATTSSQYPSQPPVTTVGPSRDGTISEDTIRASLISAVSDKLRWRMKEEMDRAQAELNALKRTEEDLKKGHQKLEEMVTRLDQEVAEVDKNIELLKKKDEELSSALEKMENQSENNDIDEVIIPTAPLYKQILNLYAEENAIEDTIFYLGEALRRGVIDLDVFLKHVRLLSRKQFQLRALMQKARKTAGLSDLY
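Compounds were pin-transferred onto Tsg101 binding domain (10 uM final) in HEPES pH 7.5 buffer, then FITC-PTAP peptide was added at 50 nM final. After 20 min at RT, polarization reported peptide displacement across a qHTS concentration series.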
MCF10A rereplic – induces DNA re-replication in MCF 10a normal breast cells; MCF 10A DNA re-replication, Hoechst nuclear intensity, 48 h; Potency, µM (highest dose often 46.1 µM), for inactives: at the top dose activity, positive = re-replication, actives largely listed as activators; 2.9% of 350,000 active; AID 624296; also: % of control where 0% means no effect; nearly all actives have a fitted effect of over 50% in size
Numbers without * were called inactive; i = inactive; ? = inconclusive; . = no result given; ! = a repeat was not active; [ ] = another dose, or the depositor's remark. Unless noted, calls follow the shape of the dose curve; as a rule, active = well fitted curve in the direction sought with a large enough effect; inconclusive = small, poorly fitted or top-dose-only effect, or another doubt; inactive = no such curve, though single readings can be large; an effect the other way counts as inactive or inconclusive. Potency is read from the fitted curve at half-maximal effect.

SMILES	SW480 rereplic	PINK1 modulator	KB-V1 cytotox	KB-3-1 tox	PTAP TSG101 blk	MCF10A rereplic
COc1ccccc1OCCNC(=O)/C=C/c1ccc([N+](=O)[O-])cc1	-28%	4%	15µM*	i	-1%	-72%
CCOC(=O)C1CCCN(S(=O)(=O)c2cc(OCC(=O)NC3CCCCC3)c(C)cc2Cl)C1 (stereo not given)	2%	-3%	16µM*	i	-6%	10%
O=C(COC(=O)c1cccc(Br)c1)NC(=O)NC1CCCC1	-43%	0%	i	i	-5%	0.46µM*
O=C(CN(Cc1cccs1)C(=O)CSc1nnc(COc2ccccc2)o1)NC1CCCC1	?	-5%[38.3 µM]	i	i	-1%	10µM*
COc1cccc(C(=O)Nc2cccc3c2ccc2cccn23)c1	16µM*	8%	i	i	1%	?
FC(F)(F)c1cc(CCN2CCNC[C@@H]2CC2CCCCC2)cc(C(F)(F)F)c1	24%	-2%	i	i	-10%	18µM*
Cc1ccccc1Cn1ccn(-c2ccc(F)c(F)c2)c(=O)c1=O	.	1%	.	.	.	.
CCCc1cc(=O)oc2c3c(ccc12)OCN(Cc1ccc(OC)cc1)C3	.	0%	.	.	.	.
COc1cc(/C=C(\C#N)c2nc3ccccc3[nH]2)ccc1Oc1ccc([N+](=O)[O-])cn1	21%	?	i	i	-2%	?
O=C1C2C3CCC(C3)C2C(=O)N1c1ccc(OS(=O)(=O)c2ccccc2)cc1 (stereo not given)	-5%	-1%	9.2µM*	?	-4%	16%
COc1ccccc1C1CN(CCNC(=O)c2ccc3c(c2)OCCO3)Cc2ccccc2O1 (stereo not given)	.	1%	.	.	.	.
CC(C)NC(=O)NC(=O)COC(=O)c1c2c(nc3ccccc13)CCC2	0%	-1%	21µM*	i	-2%	23µM*
Nc1ncnc(Nc2ccc(F)cc2)n1	-1%	1%	i	i	-2%	13%
COc1ccc(/C=C/c2ccc3cccc(O)c3n2)cc1Br	10%	12%	i	?	-4%	6%
CCN(Cc1ccccc1)S(=O)(=O)c1nc2nc(C)c(C)c(C)n2n1	-17%	-3%	18µM*	i	-8%	0%
NCCNc1ncnc2ccc(-c3ccc4c(c3)OCO4)cc12	.	.	i	?	.	.
CCN(CC)S(=O)(=O)c1cc(NC(=O)C(C)N2CCN(Cc3ccc4c(c3)OCO4)CC2)ccc1C (stereo not given)	15µM*	3%	2.9µM*	13µM*	0%	?
Cc1ccc(Cl)cc1N1CCN(C(=O)c2ccc(CS(=O)Cc3ccc(Cl)cc3)o2)CC1 (stereo not given)	0%	7%	i	i	2%	?
CCN(CC)CCOC(=O)C1(c2ccccc2)CCCC1	0%	22%[38.3 µM]	i	i	-6%	1%
CCOc1ccc(-c2csc(/C(C#N)=C\c3ccc(O)c([N+](=O)[O-])c3)n2)cc1	?	?	5.2µM*	21µM*	-2%	?
COc1cc(CN2C(=O)CC[C@@H]3CN(Cc4ccccn4)CC[C@@H]32)cc(OC)c1OC	.	2%	.	.	.	.
O=C(Nc1c(Cl)cccc1Cl)c1cccc2c1C(=O)N(C1CCCCC1)C2	.	2%	i	i	.	.
CC(=O)c1cccc(NC(=O)CC(c2ccc(C)cc2)N2Cc3ccccc3C2=O)c1 (stereo not given)	.	-4%	?	i	.	.
c1cc2cc(-c3c(-c4ccc5c(c4)OCO5)noc3-c3ccsc3)ccc2[nH]1	-4%	0%	21µM*!	?	.	?
CCc1c(C)sc(NC(=O)CSc2nc3c(c(C(F)(F)F)n2)CCc2ccccc2-3)c1C#N	-12%	16µM*	?	?	-5%	2%
SMILES	SW480 rereplic	PINK1 modulator	KB-V1 cytotox	KB-3-1 tox	PTAP TSG101 blk	MCF10A rereplic
CCOC(=O)c1cccc(NC(=O)COc2ccc([N+](=O)[O-])cc2)c1	-2%	-2%[38.3 µM]	23µM*	i	-5%	8%
Cn1c(=O)n(C)c2cc(CNCc3ccc(C(=O)O)cc3)ccc21	.	3%	?	i	.	.
CC1(C)COC(/C=C/c2ccc([N+](=O)[O-])cc2)=N1	16µM*	0%	21µM*	?	-4%	16µM*
O=C(NCC(c1cccnc1)N1CCN(Cc2ccccc2)CC1)C(=O)Nc1ccc(F)cc1 (stereo not given)	.	2%	i	i	.	.
CCc1nc2c(C#N)c(-c3ccc(Cl)cc3)ccn2n1	-6%	-1%	?	?	-7%	1%
Cc1ccc(CNC(=O)Nc2cn(CC(C)C)c(=O)c3ccccc23)cc1	.	-4%	i	i	.	.
Cc1cc(C)cc(OCc2ccc(C(=O)N3N=C(C(F)F)CC3(O)C(F)F)o2)c1 (stereo not given)	6%	5%	?	i	-4%	23µM*
COc1ccc(-c2ccnc(-c3ccc(OCCCF)cc3)n2)cc1	?	11%	?	?	-2%	15µM*
O=C(CSc1nc(-c2ccccc2)nc2c1CCCC2)c1ccc(Cl)cc1	.	24%	?	i	.	.
O=c1[nH]cc(C#Cc2ccccc2)c2ncncc12	.	0%	.	.	.	.
CC(O)(COc1ccccc1)c1ccc2c(c1)CN(Cc1cccn1-c1ccccn1)CCO2 (stereo not given)	.	0%	.	.	.	.
CCOc1ccc(NC(=O)COc2cccc3cccnc23)cc1S(=O)(=O)N1CCCC1	.	1%	21µM*	?	.	.
CCOC(=O)c1cnc2c(cnn2C)c1Oc1ccc(OC)cc1	4%	-1%	?	i	-2%	?
COc1ccc(N2CC3=C(C2=O)C(c2ccc(O)c(OC)c2)NC(=O)N3C)cc1 (stereo not given)	.	-1%	i	i	.	.
N#C/C(=C/c1ccc([N+](=O)[O-])cc1)C(N)=O	0%	0%	i	i	-3%	1%
c1ccc(CCN=C2CCCc3c2[nH]c2ccccc32)cc1	-7%	0%	?	13µM*	-1%	0%
Cn1cncc1C#Cc1ccc2c(=O)c3ccccc3oc2c1	0%	0%	i	i	.	-9%
CCOc1c(Br)ccc2c1sc1nc[nH]c(=O)c12	6%	-5%	21µM*	?	-3%	?
CCOC(=O)COc1ccc(-c2nnn(CC(=O)Nc3ccccc3)n2)cc1	.	2%	i	i	.	.
